According to the supplement of paper PMC12494721:
Where a name gives a salt, the structure may show the parent alone.

Each molecule was assayed on Clostridium sporogenes DSM 1664 (assay: growth (OD595) fold change vs plate DMSO controls (fold change (ratio)); higher = more growth). Details: incubation time: 27 h, anaerobic, 37 °C.
In short: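 To obtain OD, 595 nm absorbance readings were blank-subtracted, corrected for compound background using 20 µM compound solutions in water, and multiplied by a calibration factor of 5. They came from 96-well mGAM cultures grown anaerobically for 27 h at 37 °C and shaken before reading. Growth is the fold change relative to the median of plate DMSO controls. Two biological replicates were averaged, and fold changes above 1.5 were set to NA.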

SMILES | growth
CC(C)(C)CC(C)(C)c1ccc(OCCOCC[N+](C)(C)Cc2ccccc2)cc1 [Benzethonium chloride] (20 µM) | 0.869
Nc1ncn(C2OC(CO)C(O)C2O)c(=O)n1 (stereo not given) [Azacytidine-5] (20 µM) | 1.02
COc1cc(Cc2cnc(N)nc2N)cc(OC)c1OC [Trimethoprim] (20 µM) | 1.03
O=C1C(=O)c2ccccc2C(O)=C1C1CCC(c2ccc(Cl)cc2)CC1 (stereo not given) [Atovaquone] (20 µM) | 1.24
OC(c1cc(C(F)(F)F)nc2c(C(F)(F)F)cccc12)C1CCCCN1 (stereo not given) [Mefloquine hydrochloride] (20 µM) | 0.869
C[C@H]1COc2c(N3CCN(C)CC3)c(F)cc3c(=O)c(C(=O)O)cn1c23 [Levofloxacin] (20 µM) | 0.012
NC(=O)c1cc[n+](CC2=C(C(=O)O)N3C(=O)[C@@H](NC(=O)C(c4ccccc4)S(=O)(=O)[O-])[C@H]3SC2)cc1 (stereo not given in full) [Cefsulodin Sodium Salt Hydrate] (20 µM) | 0.555
CO[C@@]1(NC(=O)CSCC#N)C(=O)N2C(C(=O)O)=C(CSc3nnnn3C)CS[C@@H]21 [Cefmetazole sodium salt] (20 µM) | 0
CC/C(=C(\c1ccccc1)c1ccc(OCCN(C)C)cc1)c1ccccc1 [Tamoxifen citrate] (20 µM) | 1.11
C#C[C@]1(O)CC[C@H]2[C@@H]3CCC4=CCCC[C@@H]4[C@H]3CC[C@@]21C [Lynestrenol] (20 µM) | 0.94
